The results in this text go back to PubChem BioAssay (NCI).

Holding throughout (assay): NCI-60 one-dose screen, 48 h (100 = growth as untreated, 0 = no growth, -100 = all killed)
Holding throughout (details): 10 µM unless noted

For experiment [1], the system named is RPMI-8226 leukemia.
The test system of experiment [2] is OVCAR-8 ovarian.
Experiment [3] relates to OVCAR-5 ovarian.
Experiment [4] relates to OVCAR-4 ovarian.
Experiment [5] concerns SK-OV-3 ovarian.
Experiment [6] has as its system IGROV1 ovarian.
In experiment [7] the test system is OVCAR-3 ovarian.
The subject of experiment [8] is HS 578T breast.
The test system of experiment [9] is NCI/ADR-RES ovarian.
The test system of experiment [10] is T-47D breast.
Experiment [11] deals with BT-549 breast.
The subject of experiment [12] is MDA-MB-435 melanoma.
In experiment [13] the test system is SW-620 colon.
The test system of experiment [14] is MCF7 breast.
Experiment [15] deals with HCT-116 colon.
Experiment [16] has as its system HCC-2998 colon.
Experiment [17] has as its system KM12 colon.

Compounds without any hit were thinned out: in the full panel of roughly 83,000, 20% have a hit.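 Method: cells in 96-well plates; compound added at one concentration; 48 h incubation; percent growth measured; values under 10 scored active.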 A number with no mark means an inactive call. Active and inactive are the calls of the source.

On to `COc1ccc(C2CC(c3ccc(Nc4ccnc5cc(Cl)ccc45)cc3)=NN2C=O)cc1` (centres undefined), for which the growth in experiment [1] was 30.9%; in experiment [2], 73.3%; in [3], 102%; in experiment [4], 62.3%; in [5], 96.9%; in experiment [6], 67.5%. Besides, the growth in [7] was 52.7%; in experiment [8], 68.8%; in experiment [9] it was 51.7%; in experiment [10], 51.1%; in experiment [11] it was 63.7%; in experiment [12], -3.72% (active). For the same compound, the growth in [13] is 70.9%; in experiment [14], 40.3%; in [15], 55.7%; in [16], 57.8%; in [17], 66.2%.
For `COc1ccc(/C=N/Nc2cc(=O)[nH]c3ccc(Cl)cc23)cc1`, the growth was 36.6% in experiment [1]; 69.1% in experiment [2]; 95.1% in experiment [3]; 43.1% in experiment [4]; 95.2% in [5]; 75.7% in experiment [6]. The growth was 11.8% in [7]; 91.7% in [8]; 78% in [9]; 42.4% in experiment [10]; 32.1% in experiment [11]; 43.2% in [12]. The growth in experiment [13] is 37.9%; in [14], 35.2%; in experiment [15], 8.92% (active); in experiment [16], 88.8%; in experiment [17], 46.6%.
For `COc1cc(C(=O)c2cc(C)c3[nH]c4ccc(O)cc4c3c2C)cc(OC)c1OC`, the growth in experiment [1] was 8.34% (active); in [2] it was 27.3%; in experiment [3] it was 38.9%; in experiment [4], 48.3%; in [5], 46.5%; in [6] it was 12.1%. The growth was -45% (active) in [7]; 38.1% in experiment [8]; 8.01% (active) in experiment [9]; 38.5% in experiment [10]; -1.57% (active) in experiment [11]; -6.06% (active) in experiment [12]. Further, the growth in experiment [13] is 31.2%; in experiment [14], 11%; in experiment [15], -5.93% (active); in [16] it was 20.6%; in experiment [17] it was 4.49% (active).
With `Cc1cc2nc3cc(C)c(N)cc3[n+](-c3ccccc3)c2cc1N`, the growth in experiment [1] is 41.4%; in experiment [2] it was 40.7%; in experiment [3] it was 103%; in [4], 36.4%; in experiment [5] it was 91.3%; in experiment [6] it was 79.4%. The growth in experiment [7] was 26.2%; in experiment [8], 59.2%; in [9], 101%; in experiment [10], 14%; in experiment [11], 18.5%; in [12], 67.2%. The growth in experiment [13] is 72.9%; in [14], 32.7%; in [15] it was 33.1%; in experiment [16], 56.6%; in [17] it was 28%.
As to `COc1ccc(S(=O)(=O)n2cc(C3OC(c4cc(OC)c(OC)c(OC)c4)=NN3C(C)=O)c3ccccc32)cc1OC` (centres undefined), the growth in experiment [1] is 61.5%; in experiment [2], 80.9%; in experiment [3] it was 85.8%; in experiment [4], 77.9%; in experiment [5] it was 96.6%; in experiment [6] it was 83.5%. Also, the growth in experiment [7] is 112%; in experiment [8] it was 92.3%; in [9], 81.7%; in experiment [10], 54.7%; in experiment [11], 51.8%; in experiment [12], 95.4%. Besides, the growth in [13] was 97.9%; in [14], 88%; in [15] it was 67.7%; in [16], 105%; in [17], 137%.
For the compound `Nc1cc2c(cc1Br)-c1cc(Cl)ccc1C2=O`, the growth in experiment [1] is 88.7%; in experiment [2], 99.3%; in [3] it was 91.8%; in experiment [4], 99.9%; in experiment [5], 98.7%; in [6], 74.2%. Further, the growth in experiment [7] is 96.5%; in experiment [8], 98.6%; in experiment [9] it was 106%; in [10], 91.7%; in [11], 121%; in experiment [12] it was 117%. In addition, the growth is 109% in [13]; 57.9% in experiment [14]; 96.1% in experiment [15]; 114% in [16]; 98.6% in [17].
Turning to `c1ccc2c(-c3nc(-c4c[nH]c5ccncc45)cs3)c[nH]c2c1`, the growth was 10.9% in experiment [1]; 60.2% in [2]; 70.8% in experiment [3]; 59.5% in [4]; 73.3% in experiment [5]; 54.2% in [6]. Moreover, the growth in experiment [7] was 72.3%; in [8] it was 72.3%; in [9] it was 72.7%; in experiment [10], 58.8%; in [11] it was 77.3%; in experiment [12], -79.8% (active). Also, the growth in experiment [13] is -63% (active); in experiment [14], 20.5%; in experiment [15], -15.3% (active); in experiment [16] it was -34.4% (active); in experiment [17], 34%.
Regarding `COc1cc(C)c(Cc2cnc(N)nc2N)cc1OC`, the growth is 82.1% in [1]; 105% in experiment [2]; 99.6% in [3]; 99.5% in experiment [4]; 105% in [5]; 95.1% in [6]. In addition, the growth is 114% in experiment [7]; 103% in experiment [8]; 104% in experiment [9]; 92.7% in experiment [10]; 95.4% in [11]; 112% in experiment [12]. In addition, the growth was 102% in experiment [13]; 101% in experiment [14]; 112% in experiment [15]; 108% in experiment [16]; 111% in experiment [17].
`COc1ccc2cc(C(C)C(=O)Nc3ccc(-c4n[nH]c(=S)n4C4CCCCC4)cc3)ccc2c1` (centres undefined): the growth is 54.3% in experiment [1]; 75.6% in experiment [2]; 101% in [3]; 88.1% in experiment [4]; 105% in experiment [5]; 88.9% in experiment [6]. Moreover, the growth in experiment [7] was 86.4%; in [8] it was 75.1%; in experiment [9], 50.7%; in experiment [10], 69.7%; in [11] it was 90.9%; in experiment [12], 62.4%. In addition, the growth in experiment [13] was 92.2%; in [14], 48.3%; in experiment [15] it was 48.6%; in experiment [16] it was 70.5%; in experiment [17] it was 55.9%.
As for `CCc1ccc2nc(NC(=O)Cc3csc(NC(=O)c4ccco4)n3)sc2c1`, the growth in experiment [1] was 55.8%; in experiment [2], 43.3%; in experiment [3] it was 83.1%; in [4] it was 43.1%; in [5], 65.1%; in experiment [6], -9.65% (active). The growth in [7] is 64.1%; in experiment [8] it was 31.4%; in experiment [9], 77.5%; in [10], 55.1%; in experiment [11] it was 57.4%; in experiment [12] it was 90.6%. In addition, the growth in experiment [13] is 101%; in experiment [14], 18.3%; in experiment [15], 78%; in experiment [16] it was 101%; in [17], 78.6%.
Consider `Cc1c(C(=O)N[C@@H](Cc2ccccc2)C(=O)C(=O)NCc2ccc(F)cc2)[nH]c2ccccc2c1=O`, for which the growth is 87.9% in [1]; 102% in experiment [2]; 104% in [3]; 90.6% in experiment [4]; 99.6% in [5]; 96.8% in experiment [6]. Moreover, the growth is 102% in [7]; 105% in experiment [8]; 102% in experiment [9]; 103% in experiment [10]; 110% in [11]; 101% in [12]. Further, the growth in [13] was 97.5%; in [14], 91.2%; in experiment [15], 99.9%; in experiment [16], 93.8%; in experiment [17] it was 101%.
As to `COc1nc2ccc(C)cc2cc1-c1nc2c(cnn2-c2ccc(Br)cc2)c(=O)[nH]1`, the growth was 33.2% in experiment [1]; 40.7% in experiment [2]; 73.2% in [3]; 58% in experiment [4]; 43.3% in [5]; 38.4% in experiment [6]. The growth in experiment [7] is -17% (active); in experiment [8], 34.3%; in [9], 14.2%; in experiment [10], 58.3%; in [11], 91.2%; in experiment [12] it was -27.1% (active). For the same compound, the growth in experiment [13] was 28.6%; in experiment [14] it was 21.8%; in [15] it was 13.7%; in experiment [16], 88.4%; in experiment [17], 25%.
On to `COc1ccc(-c2cnc3ccccc3n2)cc1`, for which the growth was 97.2% in [1]; 99.7% in [2]; 92.6% in experiment [3]; 94.2% in [4]; 98.5% in [5]; 94.9% in experiment [6]. The growth was 103% in experiment [7]; 89.4% in experiment [8]; 102% in experiment [9]; 96.7% in experiment [10]; 95.1% in experiment [11]; 94.4% in experiment [12]. Also, the growth was 96.6% in experiment [13]; 105% in experiment [14]; 99.2% in [15]; 95.4% in experiment [16]; 92.7% in [17].
Turning to `c1cc(-c2nnc(SSc3ncnc4nc[nH]c34)o2)ccn1`, the growth was 16.1% in experiment [1]; 20.4% in experiment [2]; 39.7% in experiment [3]; 63.3% in experiment [4]; 32.8% in [5]; 48.2% in experiment [6]. Moreover, the growth in [7] is 31.1%; in [8], 66%; in experiment [9], 27.3%; in experiment [10], 42.3%; in [11] it was 51.7%; in experiment [12] it was 16%. In addition, the growth was 34.6% in [13]; 23% in experiment [14]; 16.6% in experiment [15]; 10.3% in experiment [16]; 45.8% in experiment [17].
In the case of `CC(=O)CC(c1cccs1)c1c(-c2ccccc2)[nH]c2ccccc12` (centres undefined), the growth in [1] is 78%; in experiment [2], 92.5%; in experiment [3] it was 99.8%; in experiment [4], 82.6%; in experiment [5], 90.1%; in experiment [6], 83.3%. The growth in experiment [7] is 86.4%; in experiment [8], 82.1%; in experiment [9], 69%; in [10] it was 84.6%; in experiment [11], 105%; in [12], 98%. The growth was 90.4% in experiment [13]; 92.2% in experiment [14]; 89.9% in experiment [15]; 97.8% in [16]; 94.3% in [17].
With `CN1C(=O)N(C)C2Nn3c(s/c(=C\c4ccccc4)c3=O)=NC21` (centres undefined), the growth was 101% in [1]; 96% in experiment [2]; 100% in [3]; 101% in [4]; 100% in experiment [5]; 100% in experiment [6]. For the same compound, the growth in experiment [7] is 100%; in experiment [8] it was 96.2%; in experiment [9], 99.7%; in experiment [10] it was 98.2%; in experiment [11], 97.1%; in experiment [12] it was 85.9%. The growth in experiment [13] was 96.9%; in experiment [14], 87.1%; in experiment [15], 88.8%; in experiment [16], 104%; in experiment [17], 97.5%.
Turning to `N#C/C(=C\c1cccc2cnccc12)n1nnc2cccc(F)c21`, the growth was 6.88% (active) in [1]; 41.7% in experiment [2]; 31.8% in experiment [3]; 38.7% in [4]; 90.2% in [5]; 26.5% in [6]. Moreover, the growth is 35.3% in [7]; 47.1% in [8]; 23.8% in experiment [9]; 23.5% in [10]; 17% in experiment [11]; 29% in experiment [12]. The growth in experiment [13] is 21.5%; in experiment [14] it was 19.3%; in experiment [15] it was 10.4%; in experiment [16], 42.7%; in [17], 62.1%.
